Rows were chosen to be rich in hits. Some 3.2% of all compounds tested hit in one or more screens of this group.
DAGLB inhibitor – diacylglycerol lipase beta (human) inhibition | Q8NCG7 | HEK293T DAGLB membrane lysate, EnzChek fluorogenic substrate | inhibition, % at 5.17 µM | actives 0.059% (n = 340,000) | AID 504411; in the data active = inhibition above about 34%;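 also: 0% = enzyme with vehicle and 100% = wells lacking enzyme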
rCAG RNA binder – binds r(CAG) RNA repeats; AID 651821; actives 1.3% (n = 370,000); r(CAG) RNA repeat, TO-PRO-1 dye displacement fluorescence; inhibition, % at 3 µM;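 active = inhibition above the plate cutoff, the mean of all test compounds on that plate plus 3 SD, cut at about 35% in these data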;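 also: 0% = DMSO alone and 100% = 100 µM mitoxantrone as full dye displacement; higher means more dye released from RNA so lower well fluorescence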
Pemphigus Ab inh – inhibitors of pemphigus antibody binding to human desmoglein-3. P32926. DSG3-coupled beads, scFv-anti-DSG3-GFP binding, flow cytometry; stronger effect = lower value. binding (percent of control), % at 10 µM. actives 0.48% (n = 310,000);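 active = binding more than 3 SD below its plate's average and above zero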;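 also: hits lower antibody fragment binding to DSG3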
Target sequence (P32926 whole entry, looked up, the tested form may be a part): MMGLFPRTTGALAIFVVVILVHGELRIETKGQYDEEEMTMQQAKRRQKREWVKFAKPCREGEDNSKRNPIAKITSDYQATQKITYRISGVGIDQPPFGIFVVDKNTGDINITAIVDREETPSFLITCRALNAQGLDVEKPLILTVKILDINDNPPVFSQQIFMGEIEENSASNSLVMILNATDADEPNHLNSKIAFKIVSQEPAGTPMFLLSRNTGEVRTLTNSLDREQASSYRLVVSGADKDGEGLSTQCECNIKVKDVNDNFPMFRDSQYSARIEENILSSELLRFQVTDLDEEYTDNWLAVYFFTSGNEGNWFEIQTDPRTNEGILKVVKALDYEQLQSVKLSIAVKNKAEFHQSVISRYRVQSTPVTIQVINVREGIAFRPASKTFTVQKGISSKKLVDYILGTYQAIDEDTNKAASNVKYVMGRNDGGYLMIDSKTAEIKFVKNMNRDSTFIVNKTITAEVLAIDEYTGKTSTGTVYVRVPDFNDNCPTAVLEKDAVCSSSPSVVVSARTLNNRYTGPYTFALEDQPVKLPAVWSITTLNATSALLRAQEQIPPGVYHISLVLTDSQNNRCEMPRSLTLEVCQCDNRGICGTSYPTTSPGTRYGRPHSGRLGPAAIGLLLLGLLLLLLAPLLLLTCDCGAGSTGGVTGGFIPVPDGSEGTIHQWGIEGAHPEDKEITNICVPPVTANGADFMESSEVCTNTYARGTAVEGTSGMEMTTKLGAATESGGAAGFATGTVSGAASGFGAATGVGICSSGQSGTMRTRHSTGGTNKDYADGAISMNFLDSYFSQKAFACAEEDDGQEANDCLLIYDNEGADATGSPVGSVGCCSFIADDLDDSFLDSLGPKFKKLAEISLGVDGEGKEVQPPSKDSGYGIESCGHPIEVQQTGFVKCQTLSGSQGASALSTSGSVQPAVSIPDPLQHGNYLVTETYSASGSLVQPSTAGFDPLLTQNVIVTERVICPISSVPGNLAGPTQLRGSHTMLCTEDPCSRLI
bovine MsrA act – bovine methionine sulfoxide reductase A activation; purified bovine MsrA, absorbance read-out; actives 0.3% (n = 360,000); activation, % at 10.6 µM; in the data active = activation above about 7.5%;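 also: 0% = vehicle and 100% = reference activator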
MsrA inh – bovine MsrA inhibition; purified bovine MsrA, absorbance read-out; inhibition, % at 15.5 µM; actives 0.75% (n = 360,000); AID 651718; in the data active = inhibition above about 4.5%;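 also: 0% = vehicle wells with enzyme and 100% = reference inhibitor wells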
NadD inh – NadD (S. aureus) enzyme inhibition | purified NadD enzyme, colorimetric absorbance read-out | inhibition, % at 20 µM | actives 0.78% (n = 360,000); in the data active = inhibition above about 26%
rCAG bind conf – r(CAG) RNA repeat binding, confirmation | TO-PRO-1 dye displacement fluorescence | actives 70% (n = 4,300) | inhibition, % at 3 µM | shares compounds with rCAG RNA binder;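 active = inhibition above a per-plate cutoff, the mean inhibition of sample wells plus 3 SD, cut at about 35% in these data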;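 also: loss of TO-PRO-1 fluorescence as compound displaces dye from 1x1 AA loop RNA; 0% = DMSO only wells and 100% = 100 µM mitoxantrone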
dCAG dye counter – disrupts DNA CAG TO-PRO-1 complex, flagging rCAG hits; shares compounds with rCAG RNA binder; d(CAG) DNA oligo TO-PRO-1 dye displacement, fluorescence; inhibition, % at 3 µM; actives 94% (n = 4,300); AID 652068;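 active = inhibition above its plate's cutoff, the mean test-well inhibition plus 3 SD, cut at about 4.8% in these data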;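 also: 0% = DNA dye mix with DMSO and 100% = 100 µM mitoxantrone; hits displace the dye from DNA and so lower well fluorescence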
Active calls of the source: *; . = not tested or not shown.

SMILES | DAGLB inhibitor | rCAG RNA binder | Pemphigus Ab inh | bovine MsrA act | MsrA inh | NadD inh | rCAG bind conf | dCAG dye counter
Cc1ccc(/C=C2\S/C(=N/S(=O)(=O)c3cccs3)NC2=O)cc1 | 18.6 | 59.7* | 127.2 | -3.3 | 1.8 | 15.0 | 65.0* | 23.8*
Cc1cccc(S(=O)(=O)NC(=O)C2(C)CCN2C(=O)C2(c3ccc(Cl)cc3)CCC2)c1 (stereo unspecified) | . | 42.0* | . | -3.9 | -0.4 | -1.3 | 41.8* | 10.6*
O=C(NC(=S)Nc1cccc2ncccc12)c1ccco1 | 1.0 | -1.2 | 107.4 | -2.7 | -0.7 | 2.3 | . | .
O=C1C(SCCO)=C(SCCO)C(=O)c2ccccc21 | -7.8 | 5.3 | 92.3 | 0.3 | 1.0 | 4.6 | . | .
Cc1cc(C)cc(Nc2nc3c([nH]2)c(=O)n(C)c(=O)n3C)c1 | 3.4 | 58.3* | 103.8 | -2.2 | 0.0 | -0.6 | 18.1 | 12.5*
COC(=O)c1sc(N2C(=O)C(=O)/C(=C(/O)c3ccccc3)C2c2ccco2)nc1C (stereo unspecified) | 8.2 | 37.5* | 103.0 | -4.2 | 1.9 | 9.9 | 31.2 | 6.3*
Cc1ccc(-c2cc3nc(C)cc(C)n3n2)cc1 | -2.7 | -4.7 | 97.5 | -3.4 | -1.2 | -2.1 | . | .
CCNC(=S)N/N=C/c1cn(Cc2ccc(F)cc2)c2ccccc12 | 2.4 | 8.2 | 101.4 | -3.7 | 2.2 | 1.3 | . | .
O=[N+]([O-])c1cccc(-c2ccc(/C=N/NC(=S)Nc3cccc(F)c3)o2)c1 | -3.9 | 39.1* | 102.3 | -8.4 | 2.2 | 17.9 | 25.1 | 13.2*
COc1cc(C(=O)Nc2scc(-c3ccc(Br)cc3)c2C(=O)O)cc(OC)c1OC | 1.0 | 39.4* | 106.4 | 0.1 | 0.3 | 7.2 | 85.5* | 53.3*
CCOc1ccc(NC(=S)NC(=O)/C=C/c2ccco2)cc1 | -5.3 | 10.0 | 107.0 | -5.4 | 0.8 | -7.4 | . | .
Cc1ccc(-n2c(O)c(/C=N/NC(=O)C3COc4ccccc4O3)c3ccccc3c2=O)cc1 (stereo unspecified) | 11.8 | 82.3* | 126.2 | -3.9 | 1.9 | 22.6 | 74.9* | 37.6*
Cc1ccc2oc(-c3cccc(N)c3)nc2c1 | -1.5 | 2.9 | 103.3 | -3.0 | 0.0 | -6.0 | . | .
CCCCCCCCNC(=O)C1CSCCS(=O)(=O)N1Cc1ccccc1 (stereo unspecified) | . | -1.7 | . | . | . | . | . | .
CC1(C(=O)NS(=O)(=O)c2cccc(Cl)c2)CCN1C(=O)C1(c2ccc(Cl)cc2)CC1 (stereo unspecified) | . | 43.1* | . | 0.7 | -0.1 | 1.2 | 44.8* | 9.8*
CCc1ccc(OC(C)C(=O)Nc2ccc(S(=O)(=O)Nc3nccs3)cc2)cc1 (stereo unspecified) | 3.6 | 51.6* | 108.7 | -1.4 | -1.1 | -6.0 | 38.7* | 14.1*
CC1(c2ccc(F)cc2)OC(=O)c2c1ccc1ccccc21 (stereo unspecified) | -11.5 | 1.5 | 98.2 | -2.9 | -1.0 | -6.7 | . | .
CCOc1ccc(CC2S/C(=N/N=C/c3ccco3)NC2=O)cc1 (stereo unspecified) | 0.3 | 5.5 | 99.0 | -3.5 | 3.9 | 1.3 | . | .
CC(=O)Nc1cccc(OCCCNC(=O)c2ccc(C(C)(C)C)cc2)c1 | . | -2.8 | 95.4 | -1.3 | 0.3 | -9.4 | . | .
CCOC(=O)Nc1ccc2c(CN3CCN(S(=O)(=O)c4ccccc4F)CC3)cc(=O)oc2c1 | -1.1 | 5.3 | 100.2 | -3.3 | 0.6 | 5.6 | . | .
COCCCNC(=O)c1ccc2nc([C@@H]3O[C@H](CO)[C@H](O)[C@H](O)[C@H]3O)[nH]c2c1 | . | -1.1 | . | -2.5 | 0.8 | -5.0 | . | .
CCOC(=O)C1=C(C)N=c2s/c(=C\c3ccc(C(=O)O)cc3)c(=O)n2C1c1ccc(OC)cc1OC (stereo unspecified) | -0.8 | 9.3 | 105.1 | -3.8 | -0.3 | 10.2 | . | .
Cc1ccc(S(=O)(=O)N2[C@@H](c3ccc(F)cc3)C(C(=O)O)=CC[C@H]2c2ccc3c(c2)OCO3)cc1 | 5.9 | 53.0* | 115.0 | -0.9 | -0.1 | -0.2 | 51.1* | 16.6*
CCOC(=O)c1ccc(NC(=O)c2c(NC(=O)CCC(=O)O)sc3c2CCCCC3)cc1 | . | 43.0* | 100.7 | -3.0 | 0.4 | 5.7 | 34.4 | 10.4*
CCOC(=O)[C@]12CCCC3=C1N(CCC3)C(=O)[C@@H](CC(=O)N1CCCCC1)C2 | . | -0.6 | . | . | . | . | . | .
SMILES | DAGLB inhibitor | rCAG RNA binder | Pemphigus Ab inh | bovine MsrA act | MsrA inh | NadD inh | rCAG bind conf | dCAG dye counter
O=C(/C(=N/N=C/c1ccc(O)c(O)c1O)c1ccccc1)c1ccccc1 | 14.4 | 60.8* | 77.5 | -6.2 | 1.0 | 10.8 | 74.5* | 41.6*
COC(=O)c1sc(N2C(=O)C(O)=C(C(=O)c3ccc(C)o3)C2c2cc(OC)ccc2OC)nc1C (stereo unspecified) | 5.8 | 43.7* | . | -1.8 | 1.5 | 12.8 | 60.0* | 18.0*
C[C@H](CO)N1C[C@H](C)[C@H](CN(C)Cc2ccc(C(=O)O)cc2)OCc2ccccc2-c2c(n(C)c3ccccc23)C1=O | 5.9 | 47.6* | . | 0.1 | -0.3 | 9.7 | 49.5* | 13.9*
CC(C)c1ccc(/C=C/c2[nH]c(=O)[nH]c(=O)c2[N+](=O)[O-])cc1 | 10.2 | 40.2* | 107.3 | -5.2 | 4.0 | -2.8 | 23.7 | 3.7
CC(C)=CCC[C@@]1(C(=O)O)[C@H]2CC=C(CO)[C@@H]1CC/C(C)=C/CC/C(C)=C/C2 | . | 6.5 | . | . | . | . | . | .
COc1ccccc1CNC(=O)Cc1ccc(Br)cc1 | -1.4 | 0.1 | 118.4 | -8.8 | -0.6 | 0.0 | . | .
Cn1c(SCC(=O)NC2CCCC2)nnc1-c1ccco1 | 0.1 | 3.3 | . | -2.3 | -0.8 | 1.7 | . | .
Clc1ccc(CN(Cc2ccc(Cl)cc2)c2nn[nH]n2)cc1 | 10.7 | 38.6* | 100.5 | -3.9 | 0.8 | 6.9 | 27.3 | 5.4*
CCOc1ccc(NC(=O)CCN2CCN(S(=O)(=O)c3ccc(F)cc3)CC2)cc1 | -0.1 | 0.4 | . | -1.3 | 0.0 | -4.5 | . | .
CCOC(=O)C1C(=O)CC(=O)C(C(=O)OCC)C1c1ccc(O)cc1 (stereo unspecified) | -7.8 | 36.3* | 102.1 | -8.8 | 0.3 | -6.2 | 2.7 | 0.8
O=C(O)COc1ccccc1/C=C1\SC(=Nc2ccc(F)cc2)N(c2ccc(F)cc2)C1=O | 3.8 | 40.3* | 100.6 | -2.3 | 2.2 | 4.5 | 65.0* | 24.1*
Cc1ccc(S(=O)(=O)N2[C@@H](c3ccccc3F)C(C(=O)O)=CC[C@H]2c2ccc(C(C)C)cc2)cc1 | 4.5 | 76.8* | 104.4 | 0.5 | -0.9 | 13.1 | 81.1* | 47.1*
O=C1Nc2c(Cl)cc(Cl)cc2C12Nc1ccccc1S2 (stereo unspecified) | . | 41.3* | . | . | -0.6 | . | 13.0 | 8.0*
O=C(O)c1ccccc1-c1ccccc1C(=O)Nc1ccc2c(c1)oc(=O)c1ccccc12 | 11.3 | 65.5* | 105.0 | -3.7 | 1.4 | 4.2 | 64.8* | 23.8*
CN(Cc1ccccc1)S(=O)(=O)c1cccc(C(=O)OCc2ccc(C(F)(F)F)cc2)c1 | . | 1.8 | . | . | . | . | . | .

Screening data as filed in PubChem BioAssay.
